How the values were obtained:
Assay type in all cases: functional
[1] = molecular target: Solute carrier family 2, facilitated glucose transporter member 1 (Homo sapiens) (UniProt P11166); assay: ST_JUDE_LEISH: Cytotoxicity at 2uM final concentration against transgenic Leishmania Mexicana promastigotes LmGLUT1 that are glucose transport deficient and complemented with the human glucose transporter GLUT1. Activity is measured by DNA content using SYBR green in vitro
[2] = molecular target: Hexose transporter 1 (Plasmodium falciparum) (UniProt O97467); assay: ST_JUDE_LEISH: Cytotoxicity at 2uM final concentration against transgenic Leishmania Mexicana promastigotes LmPfHT that are glucose transport deficient and complemented with the Plasmodium falciparum hexose transporter. Activity is measured by DNA content using SYBR green in vitro
[3] = molecular target: Glucose transporter (Leishmania mexicana) (UniProt O61059); assay: ST_JUDE_LEISH: Cytotoxicity at 2uM final concentration against transgenic Leishmania Mexicana promastigotes LmGT2 that are glucose transport deficient and complemented with the L. Mexicana glucose transporter 2. Activity is measured by DNA content using SYBR green in vitro

Solute carrier family 2, facilitated glucose transporter member 1 (Homo sapiens), sequence (P11166 whole entry): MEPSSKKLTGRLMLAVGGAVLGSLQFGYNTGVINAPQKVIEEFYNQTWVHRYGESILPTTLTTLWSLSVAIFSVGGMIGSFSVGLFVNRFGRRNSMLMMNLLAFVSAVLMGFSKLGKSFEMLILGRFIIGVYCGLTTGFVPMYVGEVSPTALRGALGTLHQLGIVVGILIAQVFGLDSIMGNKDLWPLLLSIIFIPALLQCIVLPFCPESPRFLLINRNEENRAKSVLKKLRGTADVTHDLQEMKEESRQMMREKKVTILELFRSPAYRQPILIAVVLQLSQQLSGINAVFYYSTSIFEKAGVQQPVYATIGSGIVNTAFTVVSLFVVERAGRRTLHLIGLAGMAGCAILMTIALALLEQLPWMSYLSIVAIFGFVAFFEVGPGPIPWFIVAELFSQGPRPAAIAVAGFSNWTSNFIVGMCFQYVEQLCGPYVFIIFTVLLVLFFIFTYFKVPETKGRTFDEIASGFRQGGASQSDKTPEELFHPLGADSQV

Structure (SMILES)	inhibition [1] [%]	inhibition [2] [%]	inhibition [3] [%]
COc1ccc2nccc([C@@H](O)CN3CCC(NCc4cc5cccc(OC)c5o4)CC3)c2c1	1.32	3.57	-0.75
Cc1cc(C(=O)Nc2ccc3c(ccn3C3CCCN(Cc4ccc(C(F)(F)F)cc4F)CC3)c2)no1 (centres undefined)	-0.37	0.5	-0.5
Cc1ccc(O)c(-c2cc(C(=O)Nc3ccc(S(=O)(=O)N4CCCCC4)cc3)[nH]n2)c1	3.32	1.22	1.19
N=C1SC(=Cc2cn[nH]c2-c2ccc(F)cc2)C(=O)N1c1nccs1	0.88	2.1	1.17
CCCCCN1CCCC1CNS(=O)(=O)c1ccc(C(=O)Nc2ccc(C(F)(F)F)cc2)cc1 (centres undefined)	4.05	3.41	1.09
CC(=O)c1ccc(-c2ccc(C(=O)NCCCCN3CCC(c4ccc5c(c4O)CCCC5)CC3)cc2)cc1	3.01	3.4	1.3
COc1ccccc1-c1nc2nc(N)nc(N)c2nc1-c1ccccc1OC	0.82	1.25	1.01
CCn1ccc2c(N3CCCCS3(=O)=O)cc(C(=O)N[C@@H](Cc3ccccc3)[C@H](O)CNC(C)(C)CCCC(C)C)cc21	2.17	1.95	5.14
CC(CN(C)C)C(=O)Nc1cccc(-c2ccc(-c3nc4cc(F)ccc4[nH]3)s2)c1 (centres undefined)	3.85	2.55	4.47
CN(C)CCN(C)Cc1ccc(-c2ccc(NC(=O)c3ccc(Cl)cc3)cc2)cc1	21.2	11.3	7.17
Nc1nc(N)c2c(ccc3c2ccn3CCCC(F)(F)F)n1	14.2	20.3	8.28
COc1ccccc1CCNc1nc(C)cc(N[C@@H](Cc2ccccc2)C(=O)Nc2ccccc2)n1	12	10.7	8.65
FC(F)(F)COc1c(CNCCCCCCNCc2ccc3ccccc3c2OCC(F)(F)F)ccc2ccccc12	87.7	95.5	104
CCOC(=O)c1ccc(N2CCCCC2)c(NC(=O)C(Cl)(Cl)Cl)c1	-2.66	-0.39	-1.19
CN(C)c1ccc2c(c1)Sc1cc(N(C)C)ccc1N2C(=O)CCCC(=O)O	5.15	1.94	-0.96
Cc1nc2ccc3ccc(CNc4ccc5c(c4)CN([C@@H](CCC(=O)O)C(=O)O)C5=O)cc3c2c(=O)[nH]1	1.71	-0.99	-1.52
ON=C1CCc2cc(-c3cc(-c4ccc(OC5CCNCC5)cc4)oc3-c3ccncc3)ccc21	1.43	3.53	-0.04
CC(C)CN(C)Cc1ccc(-c2ccc(-c3nc4ccccc4[nH]3)s2)cc1	-1.24	-0.64	-1.65
COc1ccccc1CCCON1C(=N)N=C(N)NC1(C)C	5.24	5.03	4.51
O=C(Nc1cccc(Cl)c1)N[C@H]1CCN(Cc2ccc(OCCCN3CCCCC3)cc2)C1	9.4	9.12	8.16
COc1ccc2[nH]ccc(=NN=Cc3cccc(F)c3)c2c1	1.01	2.87	0.07
CC1(C)N=C(N)N=C(N)N1OCCCOc1cccc(C(=O)O)c1	5.03	5.61	3.22
CC(CCc1ccc(OCc2ccccc2)cc1)NCC(O)c1ccccc1 (centres undefined)	-1.32	0.43	-0.69

— ChEMBL document CHEMBL3433997, “St. Jude Leishmania screening dataset” (2016)
